{
  "source": "PubChem BioAssay AID1491",
  "about": "(National Center for Advancing Translational Sciences (NCATS), 2009)",
  "note": "Values joined by “and” are separate entries in the source; they are usually repeats but may differ in a detail not shown here. Equal values may be shown once. Records with an inconclusive call do not appear. Unmarked numbers belong to inactive results. Active and inactive are the calls of the source. Calls follow the shape of the dose curve; as a rule, active = well fitted inhibition curve with a large enough effect in the main read-out, with a control signal flat; inconclusive = small, poorly fitted or top-dose-only effect, or a change in a side signal; inactive = flat fitted curve, though single readings scatter. Potency is read from the fitted curve at half-maximal effect.",
  "data": [
    {"molecular_target": "Neuropeptide S receptor (Homo sapiens) (UniProt Q6W5P4)", "sequence (Q6W5P4 whole entry, looked up)": "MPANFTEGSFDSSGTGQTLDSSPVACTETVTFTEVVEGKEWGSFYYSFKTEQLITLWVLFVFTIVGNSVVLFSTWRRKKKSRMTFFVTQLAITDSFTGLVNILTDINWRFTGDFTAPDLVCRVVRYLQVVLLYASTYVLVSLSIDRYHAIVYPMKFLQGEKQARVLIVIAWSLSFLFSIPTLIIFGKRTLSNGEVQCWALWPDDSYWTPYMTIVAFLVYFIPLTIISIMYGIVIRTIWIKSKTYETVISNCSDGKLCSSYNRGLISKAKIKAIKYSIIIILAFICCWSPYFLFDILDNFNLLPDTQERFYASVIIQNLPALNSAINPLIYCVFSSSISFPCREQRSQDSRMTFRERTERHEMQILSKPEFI", "experiment": "Confirmation Concentration-Response Assay for Antagonists of the Neuropeptide S Receptor: cAMP Signal Transduction;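 as to activity change, negative = inhibition: 0% = DMSO with NPS and full inhibition = wells lacking NPS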", "conditions": "CHO-NPSR cells, cAMP TR-FRET, antagonist mode; series mostly up to 22.3 µM; activity change, negative = inhibition: at the top concentration", "from_the_text": "NIH Chemical Genomics Center [NCGC] NIH Molecular Libraries Probe Production centers Network [MLPCN] MLPCN Grant: X01-DA026210-01 Assay Submitter (PI): Heilig, Markus Alexander NCGC Assay Overview: Neuropeptide S receptor (NPSR), previously known as GPR154, is a recently de-orphanized G protein coupled receptor. Its endogenous ligand is the 20 amino acids peptide Neuropeptide S (NPS). […] NPS and its receptor are found in various tissues. Specifically they are highly expressed in brain areas that have been implicated in modulation of arousal, stress and anxiety. Central administration of NPS in mice produces an unusual profile of activity by inducing wakefulness and arousal, while at the same time suppressing anxiety. Therefore, NPSR may represent a novel drug target for the treatment of sleep and anxiety disorders. To identify NPSR antagonists, we developed a cell-based cAMP assay. NPS can stimulate the production of cAMP in Chinese hamster ovary cells stably expressing NPS receptor. This change in intracellular cAMP level can be detected by a homogeneous LANCE cAMP assay based on the TR-FRET (time resolved fluorescence resonance energy transfer) between a europium-labeled cAMP tracer complex and a cAMP-specific antibody labeled with Alexa Fluor 647. The europium-labeled cAMP tracer complex is formed by the tight interaction between Biotin-cAMP (b-cAMP) and streptavidin labeled with Europium-W8044 chelate (Eu-SA). Light pulse at 320 nm excites the europium of the cAMP tracer and the energy emitted is transferred to the Alexa molecule bound to the cAMP antibody, generating a TR-FRET signal at 665 nm. Residual energy from the europium will produce a light at 620 nm. The native unlabeled cAMP from cell lysates competes with the europium-cAMP tracer for antibody binding and reversely reduces the emission signal of Alexa by interrupting FRET between the two labeled molecules. Both emission signals from the FRET donor (620 nm) and the acceptor (665 nm) can be detected by a plate reader in the TRF mode. Expression of result in fluorescence ratio (665 nm/620 nm) helps to normalize differences due to cell density and reagent dispensing. This assay was successfully optimized to a 1536-well plate format. Select compounds from the primary screen (AID 1461) were chosen for confirmation based on potency, efficacy, SAR, and activity across other assays in PubChem and at NCGC. Other compounds are analogs of active compounds from the primary sceen.\nNCGC Assay Protocol Summary: A Chinese hamster ovary (CHO) cell line stably expressing the NPS receptor (CHO-NPSR) was obtained from Dr. Heilig lab at NIAAA and maintained in F-12 Kaighn's media (Invitrogen, Carlsbad, CA, 21127) supplemented with 10 % FBS, 100 units/ml penicillin, 100 ug/ml streptomycin and 250 ug/ml geneticin at 37C, 5% CO2 in a humidified atmosphere. Before the assay, aliquots of cells were frozen and stored at -135C. The assay was performed in 1536-well format. Data are reported for both the ratio of the two emission wavelengths, and also for the component 'donor' channel, Em2=620. […] IC50 values were determined from concentration-response data modeled with the standard Hill equation. NPS 1536-well assay protocol: (1) Fresh or frozen CHO-NPSR cells were suspended in F-12 Kaighn's media supplemented with 10 % FBS, 100 units/ml penicillin and 100 ug/ml streptomycin. Cells were plated at 4 ul/well (1200 cells) to white, tissue culture treated 1536-well plates, and then cultured at 37C, 5 % CO2 for 16 to 30 hours. (2) Add 23 nl/well of compound in DMSO solution. The final titration for each compound was between 0.6 nM and 46 uM. (3) Add 1 ul of stimulation reagent (1X HBSS buffer, 5 mM HEPES, 0.1% BSA, 500 uM RO-201724 (Sigma-Aldrich, B8279), 1.5% Alexa 647-labeled anti-cAMP antibody (from Perkin Elmer), 100 nM NPS) (4) Incubation at 37C, 5 % CO2 for 60 min. (5) Add 1 ul/well detection reagent. […]", "values": [
      {"compound": "Cc1cccc(-c2nnc(SCc3cc(=O)[nH]c4ccccc34)n2C)c1", "activity change, negative = inhibition": "-8.22%"},
      {"compound": "CCN(CC)S(=O)(=O)c1ccc2c(c1)nc(SC(C)C(N)=O)n2-c1ccc(OC)cc1", "note": "(stereo not given)", "activity change, negative = inhibition": "-17.6%"},
      {"compound": "COc1cccc(C2c3c(ncn(-c4ccccc4)c3=N)Oc3ccc4ccccc4c32)c1", "note": "(stereo not given)", "Potency": "2 µM (active) and 1.58 µM (active)"},
      {"compound": "Cc1cc(C)n(-c2nc(Nc3ccccc3C(F)(F)F)nc(-n3nc(C)cc3C)n2)n1", "Potency": "11.2 µM (active)"},
      {"compound": "CC1(C)O[C@@H]2C[C@H]3[C@@H]4C[C@H](F)C5=CC(=O)CC[C@]5(C)[C@H]4[C@@H](O)C[C@]3(C)[C@]2(C(=O)CO)O1", "activity change, negative = inhibition": "-6.23%"},
      {"compound": "CN(C)S(=O)(=O)Nc1ccccc1C(N)=O", "activity change, negative = inhibition": "-5.22%"},
      {"compound": "O=C(N/N=C/c1ccc([N+](=O)[O-])o1)c1ccc(O)cc1", "activity change, negative = inhibition": "-3.61%"},
      {"compound": "COc1ccc(N=C2S/C(=C\\c3ccc(N4CCOCC4)o3)C(=O)N2CCc2c[nH]c3ccccc23)cc1", "Potency": "2.24 µM (active)"},
      {"compound": "O=C(Nc1ncnc2c1C(c1ccccc1)c1c(ccc3ccccc13)O2)c1ccccc1", "note": "(stereo not given)", "Potency": "6.31 µM (active)"},
      {"compound": "C=CCNC(=O)/C(C#N)=C/c1cn(-c2ccccc2)nc1-c1ccc(OC)c([N+](=O)[O-])c1", "activity change, negative = inhibition": "-2.43%"},
      {"compound": "CN(C)c1ccc(N2CN=C3SCC(=O)N3C2)cc1", "activity change, negative = inhibition": "20.4%"},
      {"compound": "O=[N+]([O-])c1ccc(N=Nc2ccc(O)cc2O)cc1", "activity change, negative = inhibition": "0.533%"},
      {"compound": "CN(C)c1ccc(N=Cc2ccco2)cc1", "activity change, negative = inhibition": "-23%"},
      {"compound": "Cc1nnc(NC(=O)c2cccc(S(=O)(=O)N3CCc4ccccc43)c2)s1", "activity change, negative = inhibition": "-8.24%"},
      {"compound": "O=C(CCc1ccccc1)Nc1ncnc2c1C(c1ccccc1)c1c(ccc3ccccc13)O2", "note": "(stereo not given)", "Potency": "3.55 µM (active)"},
      {"compound": "CC(=O)c1sc(N/N=C\\c2ccccc2O)nc1C", "Potency": "7.08 µM (active)"},
      {"compound": "CN(C)c1nc(=Nc2cccc(Cl)c2)ss1", "activity change, negative = inhibition": "-8.2%"},
      {"compound": "COc1cccc(C2C(C#N)=C(NC(=O)CCc3ccccc3)Oc3ccc4ccccc4c32)c1", "note": "(stereo not given)", "activity change, negative = inhibition": "-10.6%"},
      {"compound": "Cc1ccc(Cn2cc(SCC(=O)Nc3nccs3)c3ccccc32)cc1", "activity change, negative = inhibition": "-8.92%"},
      {"compound": "C(=N\\Nc1nc(-c2ccccn2)nc2ccccc12)/c1ccccc1", "activity change, negative = inhibition": "-13%"},
      {"compound": "c1ccc(CSC2=NNC(c3ccccn3)S2)cc1", "note": "(stereo not given)", "activity change, negative = inhibition": "-10.1%"},
      {"compound": "Cc1nn(C)cc1/C=N/NC(=S)Nc1ccccc1", "activity change, negative = inhibition": "-0.853%"},
      {"compound": "CCOC(=O)CCC(=O)Nc1ncnc2c1C(c1ccccc1)c1c(ccc3ccccc13)O2", "note": "(stereo not given)", "Potency": "2 µM (active)"},
      {"compound": "COc1cccc(N2CCN(c3ncnc4c3[nH]c3ccc(F)cc34)CC2C)c1", "note": "(stereo not given)", "Potency": "5.62 µM (active)"},
      {"compound": "Cc1ccc(Nc2cc(C)nn2-c2nc(C)cc(C)n2)cc1", "activity change, negative = inhibition": "-9.37%"},
      {"compound": "COc1ccc(-c2cc(N)n(S(=O)(=O)c3c(F)c(F)c(F)c(F)c3F)n2)cc1OC", "Potency": "7.08 µM (active)"},
      {"compound": "CN(Cc1cc(=O)[nH]c2ccccc12)C(=O)c1ccccc1", "activity change, negative = inhibition": "-1.96%"},
      {"compound": "N=c1c2c(ncn1-c1ccccc1)Oc1ccc3ccccc3c1C2c1ccc2c(c1)OCCO2", "note": "(stereo not given)", "Potency": "1.41 µM (active)"},
      {"compound": "c1cncc(-c2nc(-c3ccco3)cs2)c1", "activity change, negative = inhibition": "-9.66%"},
      {"compound": "Cc1ccc(S(=O)(=O)Nc2ccccc2CNc2c(C)n(C)n(-c3ccccc3)c2=O)cc1", "activity change, negative = inhibition": "-20.6%"},
      {"compound": "CCCCNS(=O)(=O)c1ccc2nc(-c3cccnc3)cc(C(=O)NC(C)CC)c2c1", "note": "(stereo not given)", "activity change, negative = inhibition": "-6.53%"},
      {"compound": "CCC(C)n1c(=O)c(C(=O)Nc2ccccc2S(N)(=O)=O)c(O)c2ccccc21", "note": "(stereo not given)", "activity change, negative = inhibition": "-13.3% [at 47.8 µM]"},
      {"compound": "COC(=O)c1ccc(C(=O)OC)c(NC(=O)CSc2cccc[n+]2[O-])c1", "activity change, negative = inhibition": "-6.2%"},
      {"compound": "CCC(c1nnnn1C1CCCC1)N1CCN(c2ccccc2)CC1", "note": "(stereo not given)", "activity change, negative = inhibition": "-5.45%"},
      {"compound": "O=C(Cc1ccccc1)Nc1ncnc2c1C(c1ccccc1)c1c(ccc3ccccc13)O2", "note": "(stereo not given)", "Potency": "1.58 µM (active)"},
      {"compound": "O=C(O)C1CCN(c2nc(-c3ccccc3)nc3c2oc2ccccc23)CC1", "activity change, negative = inhibition": "-13.7%"},
      {"compound": "N[C@@H](Cc1cc(I)c(Oc2ccc(O)c(I)c2)c(I)c1)C(=O)O", "activity change, negative = inhibition": "1.71%"},
      {"compound": "C(=C\\c1ccccc1)/C=N/N1CCN(c2ccccn2)CC1", "activity change, negative = inhibition": "5.88%"},
      {"compound": "COc1ccc(/C=C2\\CCCC3C2=NN(C(=O)c2ccco2)C3c2ccc(OC)c(OC)c2)cc1OC", "note": "(stereo not given)", "Potency": "inactive"},
      {"compound": "Cc1nn(C(=O)c2cccs2)c(N)c1-c1ccccc1", "activity change, negative = inhibition": "0.84%"}
    ]}
  ]
}
